Screening results (PubChem)
In the library only some 3.8% were active in any assay of this set; here they are far more common.
TGFb SMAD3 inh – qHTS for Inhibitors of TGF-b. HepG2 CAGA-GFP TGF-b/SMAD3 reporter, GFP fluorescence, 18 h; TGF-beta stimulated, 500 pg/mL final. Potency, µM (highest dose often 46.1 µM), inactives show at the highest dose activity, negative = inhibition, most hits filed as inhibitors. 410,000 tested, 1.2% active. AID 588855, 2011; also: % is scaled to controls: 0 for no effect and ±100 for the full control effect; nearly all actives have a fitted effect of over 65% in size
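First, reporter cells (HEPG2 CAGA-GFP) rested 2 h at 37 degrees C. Next, compounds were pinned in and TGF-beta added to 500 pg/mL final. After 18 h, GFP was imaged per cell and summed per well.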
HT1080 IDH1KD tx – qHTS for induction of synthetic lethality in tumor cells producing 2HG: qHTS for the HT-1080-IDH1KD cell line; HT-1080 IDH1 knockdown viability, ATP luminescence, 48 h; Potency, µM (top dose mostly 46.1 µM), for inactives: at the highest dose activity, negative = toxicity, hits mostly cytotoxic; 360,000 tested, 2% active; AID 686971, 2013;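 also: 0% = DMSO wells and -100% = cell-free medium wells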
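IDH1KD HT-1080 cells, 750/well, RPMI + 5% FBS; compound pinned after 2 h settling; 48 h, 37 °C; CellTiter-Glo luminescence; % activity normalised to DMSO and no-cell wells; curves fitted, classed by r2 and efficacy.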
ATXN2 expr inh – Primary qHTS for Inhibitors of ATXN expression | HEK-293 ATXN2-luciferase reporter, luminescence, 24 h | Potency, µM (series often up to 57 µM), for inactives: at the highest dose activity change, negative = inhibition, usual class: inhibitors | 360,000 tested, 0.72% active; also: % is scaled to controls: 0 for no effect and ±100 for the full control effect; nearly all actives have a fitted effect of over 55% in size
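qHTS (up to 57 uM final) was run with 24 h compound exposure of reporter cells at 37 °C. Each well was multiplexed: SteadyGlo luminescence measured ATXN2-luciferase expression after a fluorogenic Gly-Phe-AFC viability readout (25 uM final).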
HT1080NT lethal – qHTS for induction of synthetic lethality in tumor cells producing 2HG: qHTS for the HT-1080-NT fibrosarcoma cell line; HT-1080-NT fibrosarcoma viability, CellTiter-Glo ATP luminescence, 48 h; Potency, µM (series often up to 46.1 µM), for the others: top-dose activity, negative = less viability, usual class: cytotoxic; 360,000 tested, 1.6% active; AID 686970, 2013;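 also: NT is the 2HG producing partner of a matched IDH1 knockdown line; 0% = DMSO-treated cells and -100% = media-only wells without cells; nearly all actives have a fitted effect of over 55% in size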
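Viability of the 2HG-overproducing fibrosarcoma line after 48 hours of compound exposure at 37 degrees C was determined by luminescence with CellTiter-Glo, and concentration-effect curves were then fitted and categorized.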
ATXN viability – Viability Counterscreen for Primary qHTS for Inhibitors of ATXN expression; S2 cells (HEK-293 line with an ATXN2-luciferase reporter) viability, CellTiter-Fluor protease fluorescence, 24 h; Potency, µM (highest dose often 56.7 µM), most hits filed as cytotoxic; 400,000 tested, 0.49% active; also: nearly all actives have a fitted effect of over 40% in size
HepG2 viability – qHTS for Inhibitors of TGF-b: Cytotox Counterscreen | 410,000 tested, 0.76% active | Potency, µM (series often up to 46.1 µM), for inactives: top-dose activity change, negative = cytotoxicity, most hits filed as cytotoxic | HepG2 CAGA-GFP viability, ATP luminescence, 18 h | AID 588856, 2011
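CellTiter-Glo luminescence gave cytotoxicity after 18 hours at 37 degrees C. The cells were HepG2 CAGA-GFP in 1% FBS DMEM, stimulated with 500 pg/mL TGF-beta after compound addition. %Activity was normalised to no-cell wells (complete cell-killing) and DMSO (no toxicity), and curves were fitted and classified.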
An asterisk follows results filed as active; i = inactive; u = inconclusive; x = no result given; ! = not confirmed by another sample. Calls follow the shape of the dose curve; as a rule, active = well fitted curve in the direction sought with a large enough effect; inconclusive = small, poorly fitted or top-dose-only effect, or another doubt; inactive = no such curve, though single readings can be large; an effect the other way counts as inactive or inconclusive. Potency is read from the fitted curve at half-maximal effect.

SMILES | TGFb SMAD3 inh | HT1080 IDH1KD tx | ATXN2 expr inh | HT1080NT lethal | ATXN viability | HepG2 viability
CCc1ccc(NC(=O)CC2C(=O)N(c3cccc(OC)c3)C(=O)N2Cc2ccc(F)cc2)cc1 (stereo not drawn) | u | x | x | x | x | -25%
COc1ccccc1-c1cc(C(F)(F)F)nc(S(=O)(=O)CCCC(=O)NCc2ccc(F)cc2)n1 | u | 16µM* | u | 9.2µM* | x | 14µM*
Cc1ccc(-c2nc3cnccn3c2Nc2ccc(C(C)C)cc2)o1 | x | 6% | x | 4% | x | x
CN(C)S(=O)(=O)c1ccc(SCC(=O)Nc2cccc(S(=O)(=O)N3CCCC3)c2)nc1 | -13% | 0% | x | 1% | x | -35%
CCN(CC)CC(C)CNC(=O)c1cc(-c2ccc(Br)s2)nc2ccccc12 (stereo not drawn) | u | x | 28µM* | x | x | -32%
COc1ccccc1-c1ccnc(-n2ncc(C(=O)NCCc3cccnc3)c2C)n1 | x | x | x | x | i | x
COC(=O)c1cc(=O)n(CCc2ccc(OC)cc2)c(=Nc2ccc(F)c(Cl)c2)s1 | u | u | u | 21µM* | u | -40%
Cc1cccc(/C=C/C(=O)c2cc(Br)ccc(=O)c2O)c1 | u | u | 12% | u | i | -29%
O=C(CCl)N1c2ccccc2OCC1c1ccccc1 (stereo not drawn) | 0% | -7% | -3% | -5% | u | 19%
CC(C)C(C(=O)Nc1ccncc1)c1ccc(Cl)cc1 (stereo not drawn) | u | u | -34% | -17% | i | -42%
CN1CCN(c2ccc(S(=O)(=O)N3CCCCC3)cc2NC(=O)c2ccc3ccccc3c2)CC1 | 35µM* | u | -3% | -16% | i | -54%
O=C(Cc1ccccc1)N/N=C/c1ccc([N+](=O)[O-])s1 | u | u | -31% | u | i | -79%
O=C(CCCn1c2ccccc2c(=O)c2ccccc21)Nc1ccc(F)cc1Cl | -2% | x | -21% | x | i | -2%
COc1cc2nccc(Oc3ccc(NC(=O)C4(C(=O)Nc5ccc(F)cc5)CC4)cc3)c2cc1OC | x | x | 19µM* | x | x | x
CC1C(=O)C(C)C(c2cc(Cl)ccc2O)NC1c1cc(Cl)ccc1O (stereo not drawn) | u | 23µM* | 25µM* | 16µM* | x | -144%
Cc1cccc(C(=O)NC(=S)N2CCN(C)CC2)c1 | -6% | 10µM* | 8% | 13µM* | i | -11%
Cc1cc2[nH]c3c(c[n+](C)c4ccccc34)c2cc1C | u | 21µM* | u | u | x | 10µM*
CCC(=O)NS(=O)(=O)c1ccc(-c2c(-c3ccccc3)noc2C)cc1 | x | x | x | x | i | x
CCCCn1c(SCC(=O)Nc2cc(C)on2)nc2ccccc2c1=O | -54% | 0% | -25% | -12% | i | 4µM*
O=C(CC12CC3CC(CC(C3)C1)C2)Nc1cccc2nc(NCCNCCO)ccc12 | x | x | -4% | x | x | x
COC(=O)/C=C\C(=O)OC | x | x | 7% | x | i | x
COc1ccc(Br)cc1CNC(=O)c1ccc2c(c1)nc1n2CCCCC1 | 38% | x | x | x | x | -15%
O=C(O)c1c(O)c(-c2ccccc2)nc2ccccc12 | x | x | 40% | x | i | x
O=C(Cn1c2ccccc2c(=O)c2ccccc21)N/N=C/c1ccc(N2CCCC2)c([N+](=O)[O-])c1 | -21% | 0% | 32µM* | -2% | x | -50%
COc1ccccc1-c1sc2ccccc2c1-c1ccc(O)cc1 | 11µM* | -12% | 0% | -4% | i | -37%
SMILES | TGFb SMAD3 inh | HT1080 IDH1KD tx | ATXN2 expr inh | HT1080NT lethal | ATXN viability | HepG2 viability
Nc1c(C(=O)N/N=C/c2ccc(F)cc2)oc2nc(-c3ccccc3)cc(-c3ccco3)c12 | 44% | 21µM* | -32% | u | x | -53%
Cc1noc(C)c1COc1ccc(C(=O)NNC(=O)c2ccccc2F)cc1 | 3% | 6.5µM* | -9% | u | i | -6%
CC(OC(=O)c1ccccc1OCC(=O)Nc1ccc(Br)cc1)C(=O)NC1CCCC1 (stereo not drawn) | x | 11% | x | 6% | x | x
CCCCOCCCNC(=O)C[C@@H]1C[C@@]2(C(=O)OC)CC(C)(C)CC=C2N(Cc2cccc3ccccc23)C1=O | x | 21µM* | x | u | x | x
COc1cc2ccccc2cc1C(=O)N/N=C/c1cccs1 | -16% | 4.1µM* | x | u | i | 3%
CC1CCN(c2ccc(NC(=O)c3ccc([N+](=O)[O-])o3)cc2)CC1 | u | 7.3µM* | 13% | 16µM* | u | -85%
O=C(c1ccccc1)c1ccc(Oc2ccc([N+](=O)[O-])cc2[N+](=O)[O-])cc1 | -26% | 12µM* | 41% | 15µM* | i | -12%
CCSc1nc(-c2ccc(Cl)cc2)nc2c1Cc1c(CO)cnc(C)c1O2 | -9% | x | 4% | x | i | -11%
COc1ccccc1Cc1c(-c2ccc(OC)c(OC)c2)nc2ccc(Br)cn12 | u | 18µM* | u | u | u | -2%
Cc1ccc(S(=O)(=O)N2CCN(c3nc(-n4cccn4)nc4ccccc34)CC2)cc1 | x | -21% | x | -27% | x | x
CCOC(=O)c1c(C)[nH]c(C)c1C(=O)COC(=O)c1ccc(Cl)c(S(=O)(=O)NCc2ccccc2)c1 | -13% | 23µM* | -12% | 18µM* | u | -26%
Cc1cc(C)nc(-n2nc(C)cc2NC(=O)CN2CCCC2)n1 | -13% | 1% | x | 15% | i | -2%
CN(Cc1ccc(F)cc1)S(=O)(=O)c1nnc(NC(=O)c2ccc(F)cc2)s1 | u | x | x | x | x | -34%
CC(C)CCNC(=O)CN1C(=O)c2cccnc2Oc2ccccc21 | x | x | x | x | x | -2%
COc1ccc(C(=O)/C(=C/O)N=Nc2ccc(F)cc2)cc1 | u | u | u | u | 22µM* | -38%
